Results taken from PubChem BioAssay AID434970 (Sanford-Burnham Center for Chemical Genomics, 2010).
Hit rate of the full screen: of about 11,000 compounds, about 310 (2.8%) were called active. No stated cut-off is given here; in the data, active means activity change below about -85%; inactive means the rest. This excerpt belongs to a sample that is enriched for actives.

Tested on: intestinal alkaline phosphatase [Mus musculus]
Assay: mouse intestinal phosphatase enzyme activation – biochemical, luminescence, single concentration, confirmation (AID 434970)
Conditions: purified mouse IAP, CDP-Star luminescence, 30 min, at 10 µM; activation factor: measured here: IAP activation factor, stronger effect = higher value; activity change, negative = activation: stronger effect = lower value

Row | Compound | activation factor | activity change, negative = activation
1 | Cc1ccc(NC(=O)N/C=C/c2ccccc2)cc1 | 1.56 | -55.5% (inactive)
2 | O=C(Nc1ccc(Cl)cc1)C1CC(=O)n2c(nc3ccccc32)N1 (centres undefined) | 2.06 | -106% (active)
3 | COc1ccc(C(=O)CSc2nnnn2Cc2ccccc2)cc1 | 0.953 | 4.7% (inactive)
4 | Cc1cccc(NC(=O)NCCc2c[nH]c3ccccc23)c1 | 1.72 | -71.8% (inactive)
5 | Cc1ccc(SCC(=O)Nc2ccc(N3CCN(C)CC3)c(F)c2)c(C)c1 | 1.13 | -13% (inactive)
6 | CCOC(=O)c1c(C)[nH]c(C(=O)COC(=O)C2CC(=O)N(Cc3ccccc3)C2)c1C (centres undefined) | 0.964 | 3.55% (inactive)
7 | COc1ccc(C(=O)Nc2ccc(S(=O)(=O)N3CCCCC3)cc2)cc1 | 1.11 | -11% (inactive)
8 | CCc1cccc(CN2CCC(CNC(=O)Nc3ccc(Cl)cc3)CC2)c1 | 1.68 | -67.9% (inactive)
9 | Cn1nc(OCc2ccccc2)ccc1=O | 0.947 | 5.35% (inactive)
10 | COc1ccc(S(=O)(=O)N(C)C[C@H]2Oc3ccc(NC(=O)Nc4ccc5c(c4)OCO5)cc3C(=O)N([C@H](C)CO)C[C@@H]2C)cc1 | 1.86 | -86.1% (inactive)
11 | COc1cccc(-c2nn(-c3ccccc3)cc2C(=O)NCC(=O)O)c1 | 1.08 | -8.2% (inactive)
12 | CN1CC(COCc2ccccc2)Oc2ccccc2S1(=O)=O (centres undefined) | 1.04 | -4.4% (inactive)
13 | O=C(CCCNS(=O)(=O)c1cccs1)N1CCN(c2ccc(F)cc2)CC1 | 0.934 | 6.55% (inactive)
14 | Cc1ccc(Nc2c3c(nc4ncnn24)CC(C)CC3)cc1 (centres undefined) | 1.02 | -2.1% (inactive)
15 | CC(NC(=O)Nc1ccc(Cl)cc1)c1ccccc1 (centres undefined) | 2.11 | -111% (active)
16 | C#CCOCCOCCOCCNc1nc(N2CCN(C(=O)CCCCCCCCCCNC(=O)[C@H]([C@@H](C)CC)n3cc(CCCCN=C(N)N)nn3)CC2)nc(N2CCN(C(=O)CCCCCCCCCCNC(=O)[C@H]([C@@H](C)CC)n3cc(CCCCN=C(N)N)nn3)CC2)n1 | 22.7 | -2170% (active)
17 | Cc1cccc(NC(=O)NC2CCCc3ccccc32)c1 (centres undefined) | 3.36 | -236% (active)
18 | Cc1ccc(S(=O)(=O)NNC(=O)C2CCN(Cc3ccccc3)CC2)cc1 | 0.94 | 6% (inactive)
19 | O=C(Nc1cccc(-c2cccc(Cl)c2)c1)C1CCN(Cc2ccc(CO)o2)CC1 | 2.61 | -161% (active)
20 | O=C(N/N=C/c1ccc([N+](=O)[O-])o1)c1ccccc1NS(=O)(=O)c1cccs1 | 0.375 | 62.5% (inactive)
21 | CCOC(=O)C1=C(C)N(C[C@@H]2CC[C@@H](Cc3ccc(-c4ccccc4)cc3)O2)C(=O)NC1c1ccc(-c2ccccc2)cc1 (some centres undefined) | 1.12 | -12.1% (inactive)
22 | COC(=O)c1ccc(NC(=O)Nc2cccc(F)c2)cc1 | 1.97 | -97.4% (active)

Row | Compound | activation factor | activity change, negative = activation
23 | CSc1cccc(NC(=O)Nc2ccc(Cl)cc2)c1 | 2.06 | -106% (active)
24 | COc1ccc(NC(=O)N2CCCC2C(=O)Nc2ccc(C)c(Cl)c2)cc1 (centres undefined) | 1.12 | -12.4% (inactive)
25 | CC1C(C)C(O)(c2ccccc2)CCN1C (centres undefined) | 0.956 | 4.35% (inactive)
26 | O=C(NCc1ccccc1)NC1(C(=O)N2CCCC2)CCCCC1 | 0.94 | 6% (inactive)
27 | O=C(Nc1ccc(F)cc1)Nc1cc(OCC(F)(F)F)cc(OCC(F)(F)F)c1 | 2.11 | -111% (active)
28 | OC(c1cccc(OCc2ccccc2)c1)c1nnc(-c2ccccc2)o1 (centres undefined) | 1.03 | -3.4% (inactive)
29 | O=C1CCCCCN1Cc1nnc(SCc2nc3ccccc3s2)n1-c1ccccn1 | 0.923 | 7.7% (inactive)
30 | O=C(Nc1ccccc1-c1ccccc1)NC1CC2CCCC(C1)N2CCc1ccccc1 (centres undefined) | 1.76 | -76.2% (inactive)
31 | Cc1ccc(-c2noc(CN3CCC(C(N)=O)CC3)n2)cc1 | 0.997 | 0.25% (inactive)
32 | COc1ccc(C(=O)OC(C(=O)c2ccccc2)c2ccccc2)cc1 (centres undefined) | 0.982 | 1.8% (inactive)
33 | C[C@H]1CN([C@@H](C)CO)C(=O)c2cc(NC(=O)Nc3cccc4ccccc34)ccc2O[C@@H]1CN(C)Cc1ccc(-c2ccccc2)cc1 | 2.14 | -114% (active)
34 | Cc1ccc(NCc2nnc(SCC(=O)N3CCCc4ccccc43)o2)c(C)c1 | 1.02 | -2.3% (inactive)
35 | CCc1cccc(CC)c1NC(=O)CN1C2CCCC1CC(NC(=O)Nc1cccc(OC)c1)C2 (centres undefined) | 2.36 | -136% (active)
36 | Cc1n[nH]c(C)c1S(=O)(=O)N1CCCC(C(=O)N2CCc3ccccc32)C1 (centres undefined) | 0.946 | 5.45% (inactive)
37 | COc1cccc(-c2cc(C(F)(F)F)n3ncc(C(=O)NCC4CCCO4)c3n2)c1 (centres undefined) | 1.05 | -4.65% (inactive)
38 | CCn1nc(C)c(CN2CCC(C(=O)Nc3cccc(-c4cccc(Cl)c4)c3)CC2)c1C | 4.74 | -374% (active)
39 | N#Cc1ccc(N2CCN(c3ccc(F)cc3)CC2)cc1 | 0.995 | 0.5% (inactive)
40 | CCCN1Cc2cc(OC)ccc2-c2ccccc2S1(=O)=O | 1.13 | -13.1% (inactive)
41 | CC(=O)Nc1cccc(NC(=O)Nc2ccc(C(C)=O)cc2)c1 | 1.13 | -13.4% (inactive)
42 | COC(=O)CC1C(=O)NCCN1C(=O)Nc1ccccc1 (centres undefined) | 0.938 | 6.25% (inactive)
43 | C[C@H](CO)N1C[C@H](C)[C@@H](CN(C)S(C)(=O)=O)Oc2ccc(NC(=O)Nc3ccc(C(F)(F)F)cc3)cc2C1=O | 1.83 | -83.2% (inactive)
44 | COc1ccc(Cl)cc1NC(=O)C1CCCO1 (centres undefined) | 0.924 | 7.6% (inactive)

Row | Compound | activation factor | activity change, negative = activation
45 | COc1ccc(S(=O)(=O)N2CCC(C(=O)Nc3cccc(Cl)c3)CC2)cc1OC | 1.62 | -61.7% (inactive)
46 | COc1ccc(CN2C3CCCC2CC(NC(=O)Nc2ccccc2C)C3)cc1 (centres undefined) | 2.43 | -143% (active)
47 | CC(=O)N1CCN(c2ccc(NCc3ccc(C)cc3)cc2)CC1 | 1.09 | -9.45% (inactive)
48 | Fc1ccccc1Cn1nnc2c(NCc3ccccn3)ncnc21 | 0.966 | 3.35% (inactive)
49 | COc1ccc(CN(CC(O)COCc2ccccc2)S(=O)(=O)c2ccccc2Br)cc1OC (centres undefined) | 1.04 | -3.55% (inactive)
50 | O=C(c1ccc(F)cc1)N1CCN(Cc2ccccc2Br)CC1 | 0.984 | 1.55% (inactive)
51 | O=C(Cn1c(-c2ccccc2Cl)nc2ccccc21)Nc1cccc(Cl)c1 | 2.51 | -151% (active)
52 | COC(=O)C1=C(C)NC2=C(C(=O)C(C(=O)OC)C(c3ccc(OC)cc3)C2)C1c1ccccn1 (centres undefined) | 1.07 | -6.6% (inactive)
53 | CCOC(=O)c1cccc(NC(=O)Nc2ccc(OCC)cc2)c1 | 1.88 | -87.6% (inactive)
54 | CC(=O)Cc1nsc(NC(=O)c2ccc(-c3cccc(C(F)(F)F)c3)o2)n1 | 0.948 | 5.2% (inactive)
55 | C=CCNc1nc(-c2sc(NC(C)=O)nc2C)cs1 | 0.932 | 6.75% (inactive)
56 | C[C@H](CO)N1C[C@H](C)[C@H](CN(C)Cc2ccc(Oc3ccccc3)cc2)Oc2ccc(NC(=O)Nc3cccc4ccccc34)cc2CC1=O | 2.03 | -103% (active)
57 | O=C(Nc1ccc(Cl)c(Cl)c1)N1CCSCC1 | 1.13 | -13.4% (inactive)
58 | O=S(=O)(c1ccc(F)cc1)N1CCN(CC(O)COCc2cccs2)CC1 (centres undefined) | 0.928 | 7.2% (inactive)
59 | O=C(O)CCN(CCC(=O)O)c1ccccc1 | 1.02 | -1.9% (inactive)
60 | COc1ccccc1C(CC(=O)Nc1ccc(C)c(C)c1)c1ccc(OC(C)C)cc1 (centres undefined) | 2.06 | -106% (active)
61 | O=C1NC2(CCCCC2)C(=O)N1c1ccccc1 | 1.08 | -7.85% (inactive)
62 | O=C(Nc1cccc(Cl)c1)N1CCCC1 | 1.09 | -8.6% (inactive)
63 | COc1cccc(NC(=O)NC(C)C2CC3CCC2C3)c1 (centres undefined) | 1.97 | -96.6% (active)
64 | COc1ccc(C2/C=C\CC(NS(=O)(=O)c3ccc(C)cc3)CC(=O)N2Cc2ccccc2F)cc1 (centres undefined) | 1.18 | -17.7% (inactive)
65 | COc1cc(-c2nnc3n2N=C(c2ccccc2)CS3)cc(OC)c1OC | 0.996 | 0.4% (inactive)
66 | C#CCOCCOCCOCCNc1nc(N2CCN(C(=O)CCCCCCCCCCNC(=O)[C@H](CO)n3cc(CCCSC)nn3)CC2)nc(N2CCN(C(=O)CCCCCCCCCCNC(=O)[C@H](CCCN=C(N)N)n3cc(C[C@@H](C)CC)nn3)CC2)n1 | 5.98 | -498% (active)

Row | Compound | activation factor | activity change, negative = activation
67 | CCCc1cc(=O)oc2cc3occ(C)c3cc12 | 0.917 | 8.35% (inactive)
68 | COc1ccccc1[C@H]1C(c2ccc(F)cc2)=NN(c2ccccc2)[C@@H]1CO | 1.49 | -48.9% (inactive)
69 | CNC(=O)Nc1ccc(Cl)cc1 | 1.26 | -26.3% (inactive)
70 | COc1cccc(NC(=O)Nc2cc(Cl)ccc2C)c1 | 1.41 | -40.7% (inactive)
71 | O=C(O)CCN1C(=O)NC2(CCCC2)C1=O | 1.15 | -15.3% (inactive)
72 | O=C(NCC1CCN(Cc2cccc(Cl)c2)CC1)Nc1ccc(Cl)cc1 | 1.9 | -89.5% (inactive)
73 | Cc1cc(C)c2c(-n3cccc3)c(C(=O)NNS(=O)(=O)c3ccc(Br)cc3)sc2n1 | 0.865 | 13.5% (inactive)
74 | CC(OC(=O)c1cccs1)C(=O)NCC1CCCO1 (centres undefined) | 1.09 | -9% (inactive)
75 | C#CCOCCOCCOCCNc1nc(N2CCN(C(=O)CCCCCCCCCCNC(=O)[C@@H](CCSC)n3cc(CCO)nn3)CC2)nc(N2CCN(C(=O)CCCCCCCCCCNC(=O)[C@H](CCSC)n3cc(CCO)nn3)CC2)n1 | 1.78 | -77.9% (inactive)
76 | O=c1[nH]c2ccc(S(=O)(=O)Nc3ccc(-c4nnc5n4CCCCC5)cc3)cc2o1 | 0.87 | 13% (inactive)
77 | O=C(Nc1nnc(SCc2ccccc2Cl)s1)C1COc2ccccc2O1 (centres undefined) | 0.965 | 3.5% (inactive)
78 | COCc1ccc(CN2CCC(C(=O)Nc3cccc(-c4cccc(Cl)c4)c3)CC2)o1 | 4.36 | -336% (active)
79 | O=C(Nc1cccc(Cl)c1)NC1CCN(C2CCCCC2)C1 (centres undefined) | 1.85 | -84.9% (inactive)
80 | COC(=O)c1ccc(NC(=S)NC2CC3CCC2C3)cc1 (centres undefined) | 1.56 | -56% (inactive)
81 | C[C@H](CO)N1C[C@H](C)[C@@H](CN(C)S(=O)(=O)c2cccs2)Oc2ccc(NC(=O)Nc3ccc4c(c3)OCO4)cc2C1=O | 1.88 | -87.5% (inactive)
82 | Cc1oc(-c2ccc(Cl)cc2)nc1CN1CCC(C(=O)NCc2cccs2)CC1 | 1.19 | -19.5% (inactive)
83 | CCOC(=O)c1ccc(NC(=O)C2CCN(S(=O)(=O)CC)CC2)cc1 | 0.952 | 4.8% (inactive)
84 | Cc1cc(=O)c2cc(Br)ccc2[nH]1 | 0.944 | 5.65% (inactive)
85 | Cc1ccc(C(=O)NC(C)c2nc3ccccc3n2CC(=O)Nc2c(C)cc(C)cc2C)cc1 (centres undefined) | 1.1 | -10.2% (inactive)
86 | CCN(CC)S(=O)(=O)c1ccc(NC(=O)CN(c2cccc(F)c2)S(C)(=O)=O)cc1 | 0.911 | 8.85% (inactive)
87 | Cc1ccc(N2C(=O)/C(=C/c3ccco3)SC2=S)cc1 | 0.396 | 60.5% (inactive)
